Source: PubChem BioAssay AID743279 (National Center for Advancing Translational Sciences (NCATS), 2014)
Among all 360,000 compounds or so, about 17,000 (4.7%) were called active. About 5% were inconclusive and are not listed. Rule as the data show it: active = activity change below about -50%; inconclusive = mostly about -30% to -49%; inactive = weaker than that. Shown is part of a subset that was picked to be rich in actives.

Experiment: qHTS for Inhibitors of Inflammasome Signaling: IL-1-beta AlphaLISA Primary Screen
Settings: THP-1 LPS/ATP IL-1B secretion, 16 h; at 57.5 µM, hits give low values
Summary of the method: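 Secreted IL-1B measured by AlphaLISA bead assay after 16 h compound exposure of THP-1 cells; compounds (final up to 57.5 uM) added 1 h before LPS (250 ng/mL) and ATP (1.25 mM) stimulation; lower signal means less secretion.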
% is scaled to controls: 0 for no effect and ±100 for the full control effect.

Compound | activity change
O=C(NCc1nnnn1-c1ccc(Cl)cc1)c1ccc([N+](=O)[O-])o1 | -76.1% (active)
CN(C(=O)CN1C(=O)S/C(=C\c2ccccc2F)C1=O)C1CCS(=O)(=O)C1 (configuration not stated) | -16.9% (inactive)
CCC(NC(=O)C1CCCC1)c1ccc(C)cc1 (configuration not stated) | 31.4% (inactive)
O=C(Nc1cccc([N+](=O)[O-])c1)c1ccc2c(c1)OCO2 | -4.35% (inactive)
CC(C)OCCCNc1ncnc2c1[nH]c1ccc(F)cc12 | -71% (active)
CCOC(=O)N1CCN(C(=O)c2ccc(S(=O)(=O)Nc3cccc(C(F)(F)F)c3)cc2)CC1 | 0.178% (inactive)
C[C@H](NC(=O)CC[C@H]1O[C@@H](n2ccc(=O)[nH]c2=O)[C@H](O)[C@@H]1O)c1cccc2ccccc12 | 0% (inactive)
CC(=O)O[C@]1(C(C)=O)CC[C@H]2[C@@H]3C=C(C)C4=CC(=O)CC[C@]4(C)[C@H]3CC[C@@]21C | -10.2% (inactive)
CN1CCN(CCNC(=O)Nc2ccccc2[N+](=O)[O-])CC1 | -9.61% (inactive)
CCCC/C(C)=N/NC(=O)NC1CCCCC1 | 14.3% (inactive)
CCC(C)C(CO)NC(=O)/C=C/[C@H]1O[C@@H](n2cnc3c(NC(=O)c4ccccc4)ncnc32)[C@H](O)[C@@H]1O (some centres not stated) | -22% (inactive)
Cc1ccc(C)c(C(O)c2ncc(-c3cccc4ccccc34)[nH]2)c1 (configuration not stated) | 4.1% (inactive)
CC(=O)N1CCN(C(=O)c2cc(-c3ccc(C)o3)nc3ccccc23)CC1 | 23.1% (inactive)
COc1cc(/C=C2\Oc3ccc(C#Cc4ccc(O)cc4)cc3C2=O)cc(OC)c1 | -79.1% (active)
O=C(NCc1ccccc1)C1c2ccccc2OCC(=O)N1C1CC1 (configuration not stated) | -1.49% (inactive)
CCC(C(=O)NC(C)(C)C)n1c(-c2ccccc2)nc2ccccc21 (configuration not stated) | 3.76% (inactive)
O=C(C[C@H]1C[C@@H]2c3cc(NC(=O)C4CCC4)ccc3O[C@@H]2[C@H](CO)O1)NC1CCCCC1 | 13% (inactive)
CC(C)(C)N1C(=O)[C@H]2[C@@H](c3ccc(Br)cc3)N3C(=O)N(c4cccc(Cl)c4)C(=O)[C@@]3(C)[C@H]2C1=O | -24.5% (inactive)
CC(Nc1nc(N2CCN(CCO)CC2)nc2ccccc12)c1ccccc1 (configuration not stated) | -90.7% (active)
CCCc1c(-c2ccccc2F)ncn1Cc1ccccc1OC | -24.5% (inactive)
COc1cc(OC)cc(-c2nnc(N(C)C(=O)c3ccncc3)s2)c1 | -18.8% (inactive)
Cc1ccc(NC(=O)Cn2sc3ccccc3c2=O)cc1 | -108% (active)
CC(C)(C)NC(=O)CN(Cc1cccs1)C(=O)CNS(=O)(=O)c1ccccc1 | -55.8% (active)

Compound | activity change
COc1ccccc1-c1cc(NC(C)=O)c2ncc(-c3ccc(F)cc3)n2c1 | -21.1% (inactive)
CC(C)NC(=O)C1(C)CCCCN1Cc1cccc(C(F)(F)F)c1 (configuration not stated) | 12.4% (inactive)
Cc1cc(Br)ccc1NC(=S)NC1CCCC1 | 0.7% (inactive)
O=Cc1cn(CCOc2ccc(F)cc2)c2ccccc12 | -5.47% (inactive)
CCOc1ccc(S(=O)(=O)N2CCN(C(=O)c3oc4ccccc4c3C)CC2)cc1 | -12.6% (inactive)
NS(=O)(=O)c1ccc(CCNC(=S)Nc2ccc(S(N)(=O)=O)cc2)cc1 | -3.65% (inactive)
Clc1ccc(-c2cc(-c3ccccn3)on2)c(Cl)c1 | 0% (inactive)
CN(Cc1ccccc1)C(=O)c1ccc(COc2ccccc2)cc1 | -71.5% (active)
CC(=O)NS(=O)(=O)c1ccc(N/C(N)=N/c2nc(C)cc(C)n2)cc1 | 34.9% (inactive)
CCCCNC(=O)CCn1c(=O)c2ccccc2n(Cc2cc(C)ccc2C)c1=O | -9.41% (inactive)
CSCCC(NS(=O)(=O)c1ccc(C)cc1)C(=O)NCCc1c[nH]c2ccccc12 (configuration not stated) | -1.87% (inactive)
NC(=O)c1ncn([C@@H]2O[C@H](CN=C3NS(=O)(=O)c4ccccc43)[C@@H](O)[C@H]2O)n1 | 21.3% (inactive)
C=CS(=O)c1sc(Cl)c(N2CCOCC2)c1[N+](=O)[O-] (configuration not stated) | -104% (active)
O=C(Nc1ccc(-c2csc(Nc3cccc(C(F)(F)F)c3)n2)cc1)c1cccc(C(F)(F)F)c1 | 11.4% (inactive)
CC(NCc1ccccc1OC1CCCC1)c1ccccc1 (configuration not stated) | -82.2% (active)
Cc1ccc(-n2nc(C)c(/C=N/NC(=O)c3cccs3)c2Cl)cc1 | -8.79% (inactive)
CCOc1cc(/C=N/NC(=O)CN2CCCCC2)ccc1O | 2.69% (inactive)
CCN1C(=O)[C@@H]2[C@@H](c3ccc(-c4ccc(OC)cc4)c(OC)c3)N3CCC[C@@]3(C(=O)OC)[C@@H]2C1=O | -7.49% (inactive)
Cn1cc(CN2CCC(C(O)CCc3ccccc3)CC2)c(-c2ccccc2F)n1 (configuration not stated) | -20.8% (inactive)
CNC(=S)N/N=C/c1cn(Cc2ccc(C)cc2)c2ccccc12 | -7.55% (inactive)
COc1cc(OC)cc(-c2nc3ccccc3c(=O)n2NC(=O)c2cccnc2Cl)c1 | -0.823% (inactive)
CCOC(=O)C1=C(CSc2nccn2C)NC(=O)NC1c1ccc(OC)cc1 (configuration not stated) | -4.23% (inactive)
CCCC(=O)n1nc(NCc2ccc(OC)cc2)nc1NCc1ccc(OC)cc1 | 15.3% (inactive)

Compound | activity change
Oc1c(Cl)cc(Cl)cc1/C=N/c1ncn[nH]1 | -20.2% (inactive)
CC(C)C[C@@H](COCc1ccc(Cl)cc1)N1CCN(C(=O)c2ccc(Cl)cc2Cl)CCC1=O | -52.8% (active)
COc1ccc(OC)c(NC(=O)C2(C)CCN2C(=O)Cc2ccccc2)c1 (configuration not stated) | -87.1% (active)
O=c1nc(NO)ccn1C1CCCO1 (configuration not stated) | 13.7% (inactive)
O=C(COC(=O)/C=C/c1ccc2c(c1)OCO2)NC1CCS(=O)(=O)C1 (configuration not stated) | -29.2% (inactive)
CCN(CC)S(=O)(=O)c1ccc(NC(=O)c2cnc(C)cn2)cc1 | 57% (inactive)
COc1ccc(Sc2ccc(NC(=O)c3cccc(Cl)c3)cc2C#N)cc1 | -1.44% (inactive)
OC[C@@H]1CN(C2CCCC2)C[C@H](n2cnc3c(NC4CCC4)ncnc32)O1 | 5.5% (inactive)
Cn1c(=O)c2c(nc(SCCNS(=O)(=O)c3ccccc3)n2C)n(C)c1=O | 29.8% (inactive)
CCN(CC)C(=O)c1sc(NC(=O)c2ccco2)c(C#N)c1C | -26.1% (inactive)
CC(=O)c1c(N2CCOCC2)nc(=S)n(Cc2ccccc2)c1C | 30.6% (inactive)
COc1ccc(C(CNC(=O)c2ccc(OCc3cscn3)cc2)N2CCCC2)cc1 (configuration not stated) | -24.7% (inactive)
CCCCCc1c(-c2ccc(OC)c(OC)c2)ncn1CCc1ccccc1OC | -71.5% (active)
CN(C)CCCN(C(=O)c1ccc(S(=O)(=O)N2CCCCCC2)cc1)c1nc2ccc(Br)cc2s1 | -101% (active)
CC(NC(=O)c1ccccc1)C(=O)OCC(=O)Nc1cccc(S(=O)(=O)N2CCCC2)c1 (configuration not stated) | -0.602% (inactive)
CC(C)C(=O)Nc1ccc(C(=O)NNC(=O)c2cccs2)cc1 | 7.36% (inactive)
CCN(CC)C(=O)C1CCCN(Cc2cccc(Cl)c2)C1 (configuration not stated) | -7.01% (inactive)
COc1ccc(OC)c(CN2C(=O)CCC2(C)c2nnnn2Cc2ccccc2)c1 (configuration not stated) | 0% (inactive)
COc1ccc(/C=C/C(=O)Nc2c(C)nn(C)c2C)cc1COc1ccc(Br)cc1 | -24.2% (inactive)
Cc1cccc(CC(=O)N2CCN=C2SCc2ccc([N+](=O)[O-])cc2)c1 | -73.1% (active)
CC(C)c1ccc(C=NNc2ccc([N+](=O)[O-])cn2)cc1 | 20.1% (inactive)
CCC(=O)N1CCCC1(C)C(=O)Nc1ccc2c(c1)CCN2C(C)=O (configuration not stated) | -2.74% (inactive)
COCCCn1cc(CN2CC(N(C)C)CS2(=O)=O)nn1 (configuration not stated) | 21.9% (inactive)

Compound | activity change
CCn1c(SCC(=O)Nc2ccc(Br)cc2)nc2sc3c(c2c1=O)CCN(C)C3 | -54.3% (active)
CC1C(=O)N(Cc2cn(Cc3ccco3)nn2)CCS(=O)(=O)N1Cc1ccc(-c2cccc(CO)c2)cc1 (configuration not stated) | -17.1% (inactive)
Cc1cc(C)c(C2C3=C(Nc4c2c(C)nn4-c2ccccn2)c2ccccc2C3=O)c(C)c1 (configuration not stated) | -68.9% (active)
COc1ccc(-c2ccc3[nH]c4c(c3c2)CCN2C[C@H]3[C@H](C)ON(C)[C@H]3C[C@@H]42)cc1 | -18.3% (inactive)
COc1ccc(N2CC(C(=O)NCCN3C(=O)S/C(=C\c4cccnc4)C3=O)CC2=O)c(OC)c1 (configuration not stated) | -26.5% (inactive)
Cc1ccc(C(=O)Nc2c(C#N)c(C)c(C)n2Cc2ccccc2)cc1 | -11.6% (inactive)
O=C(OCc1nnc(-c2ccccc2)o1)c1cc(=O)[nH]c2ccccc12 | -11.8% (inactive)
Cc1cc(C=O)c(C)n1-c1ccc(NC2CCCCC2)c([N+](=O)[O-])c1 | -93.9% (active)
CC=CCn1c(SCCCc2ccccc2)nc2c1c(=O)[nH]c(=O)n2C | 34.7% (inactive)
CCOC(=O)N1CCN(C(=O)CSc2nc(=O)n3cccc(C)c3n2)CC1 | -6.68% (inactive)
CCn1c(SCC(=O)NCC2CCCO2)nc2ccccc21 (configuration not stated) | 31.3% (inactive)
CN(C)S(=O)(=O)c1cccc(NC(=O)Cc2ccsc2)c1 | 19.3% (inactive)
Cc1ccc(C2Nc3ccccc3C(=O)N2CCN2CCNC2=O)cc1 (configuration not stated) | 10.9% (inactive)
CN(CCc1ccccc1)c1ccc([N+](=O)[O-])cn1 | 25.8% (inactive)
Cc1cc2c(cc1C)N1C(=O)c3cc4ccccc4cc3NC(=O)C1C(=O)N2 (configuration not stated) | 0% (inactive)
CCOc1ccccc1N1CCN(C(=O)COc2ccc3c(C)cc(=O)oc3c2)CC1 | 23% (inactive)
CCOC(=O)c1nnn(-c2nc(OC)nc(N(C)C)n2)c1-c1ccccc1 | 44.9% (inactive)
CCCC[C@@H]1CN=C(N)N1CCc1cc(C(F)(F)F)cc(C(F)(F)F)c1 | -103% (active)
O=S1(=O)CCC(NC(=S)SCc2ccccc2Br)C1 (configuration not stated) | -69% (active)
COc1ccc(CC(NC(C)=O)C(=O)NC2CCN(C(=O)c3ccc(Cl)cc3)CC2)cc1 (configuration not stated) | 23.6% (inactive)
CC1(C(=O)NS(=O)(=O)c2cccc(OC(F)F)c2)CCN1C(=O)COc1ccc(Cl)cc1 (configuration not stated) | 48.6% (inactive)
O=C(Nc1ccc(Cl)cc1)Nc1ccc(C(=O)N2CCOCC2)cc1 | -29.9% (inactive)
O=C(Nc1ccc(F)cc1)N1CCN(c2ccc(F)cc2)CC1 | 2.96% (inactive)
